Test results taken from PubChem BioAssay (NCATS).
Records with an inconclusive call do not appear. Active and inactive are the calls of the source. Unless noted, calls follow the shape of the dose curve; as a rule, active = well fitted curve in the direction sought with a large enough effect; inconclusive = small, poorly fitted or top-dose-only effect, or another doubt; inactive = no such curve, though single readings can be large; an effect the other way counts as inactive or inconclusive.

Tests used:
[1] = biological target: Peptidyl-prolyl cis-trans isomerase NIMA-interacting 1 (Homo sapiens) (UniProt Q13526); experiment: qHTS Validation Assay to Find Inhibitors of Pin1 (AID 504536; active = well fitted inhibition curve with a large enough effect in the polarisation, with a control signal flat, not every such curve was filed as active; the % refers to the polarisation; also: potency is read from the fitted curve at half-maximal effect)
Procedure, shortened: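 Fluorescence polarization competition: compounds (titration) displace HiFluor-488-labeled Pin1-1b peptide from Pin1 (0.3 uM final) in pH 7.5 HEPES buffer with DTT, 10 min at room temperature; %Activity normalized to no-enzyme wells, curves fitted.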

[2] = biological target: Phosphoglycerate kinase, glycosomal (Trypanosoma brucei brucei) (UniProt P07378); experiment: qHTS Validation Assay to Find Inhibitors of Phosphoglycerate Kinase (AID 504547); also: potency is read from the fitted curve at half-maximal effect
Procedure, shortened: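 Luminescence end-point (Kinase-Glo Plus, 10 min) after a 60 min room-temperature coupled reaction. GAPDH at 100nM final supplies 1,3-BPG to PGK. Buffer: 100mM TEA pH 7.6, 5mM MgCl2, 0.01% Tween-20. Wells lacking PGK served as controls.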

[3] = biological target: phosphoglycerate mutase (Leishmania major) (UniProt Q4Q090); experiment: qHTS Validation Assay to Find Inhibitors of Phosphoglycerate Mutase (AID 504548); conditions: Potency: inhibition qHTS;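 also: end-point luminescence from Kinase-GloPlus after the PGAM reaction; series mostly up to about 58 µM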
Procedure, shortened: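 Inhibition of L. major PGAM was assessed by Kinase-GloPlus luminescence following a 45-minute room-temperature reaction with enzyme at 1.25nM final.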

[4] = Inducers of the Endoplasmic Reticulum Stress Response (ERSR) in human glioma: Validation (AID 504836)
Procedure, shortened: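 ERSR induction read as luciferase luminescence (Bright-Glo, 10 min at room temperature) in stably transfected human U87-MG glioma cells exposed to compounds for 16 h, using GRP78 as sensor.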

[5] = biological target: Ubiquitin carboxyl-terminal hydrolase 1 (Homo sapiens) (UniProt O94782); experiment: Inhibitors of USP1/UAF1: Pilot qHTS (AID 504865); also: nearly all actives have a fitted effect of over 35% in size; also: potency is read from the fitted curve at half-maximal effect
Procedure, shortened: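 Deubiquitinase activity followed as kinetic rhodamine fluorescence release from 150 nM Ub-Rho. 1 nM USP1/UAF1 with compound, after 15 min room-temperature preincubation, in HEPES pH 7.8 buffer containing TCEP, EDTA, BSA and Tween-20.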

[6] = qHTS for Inhibitors of ATXN expression: Validation of Cytotoxic Assay (AID 588349); also: potency is read from the fitted curve at half-maximal effect
Procedure, shortened: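 Cytotoxicity counter-screen: HEK293 cells exposed to compound titrations, 72 hr, 37 degrees C. Read-out is intracellular ATP (CellTiter Glo luminescence) as a viability measure.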

[7] = qHTS for Inhibitors of ATXN expression: Validation (AID 588378); also: series mostly up to about 57 µM; nearly all actives have a fitted effect of over 75% in size
Procedure, shortened: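 Luciferase luminescence (Bright-Glo) from an ATXN2-FFLuc HEK293 line after 24 h compound exposure at 37 °C, preceded by a CellTiter-Fluor fluorescence viability read. Serial dilutions of a reference ATXN2 inhibitor and a luciferase inhibitor served as controls.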

Measured: Potency

Ubiquitin carboxyl-terminal hydrolase 1 (Homo sapiens), sequence (O94782 whole entry, looked up): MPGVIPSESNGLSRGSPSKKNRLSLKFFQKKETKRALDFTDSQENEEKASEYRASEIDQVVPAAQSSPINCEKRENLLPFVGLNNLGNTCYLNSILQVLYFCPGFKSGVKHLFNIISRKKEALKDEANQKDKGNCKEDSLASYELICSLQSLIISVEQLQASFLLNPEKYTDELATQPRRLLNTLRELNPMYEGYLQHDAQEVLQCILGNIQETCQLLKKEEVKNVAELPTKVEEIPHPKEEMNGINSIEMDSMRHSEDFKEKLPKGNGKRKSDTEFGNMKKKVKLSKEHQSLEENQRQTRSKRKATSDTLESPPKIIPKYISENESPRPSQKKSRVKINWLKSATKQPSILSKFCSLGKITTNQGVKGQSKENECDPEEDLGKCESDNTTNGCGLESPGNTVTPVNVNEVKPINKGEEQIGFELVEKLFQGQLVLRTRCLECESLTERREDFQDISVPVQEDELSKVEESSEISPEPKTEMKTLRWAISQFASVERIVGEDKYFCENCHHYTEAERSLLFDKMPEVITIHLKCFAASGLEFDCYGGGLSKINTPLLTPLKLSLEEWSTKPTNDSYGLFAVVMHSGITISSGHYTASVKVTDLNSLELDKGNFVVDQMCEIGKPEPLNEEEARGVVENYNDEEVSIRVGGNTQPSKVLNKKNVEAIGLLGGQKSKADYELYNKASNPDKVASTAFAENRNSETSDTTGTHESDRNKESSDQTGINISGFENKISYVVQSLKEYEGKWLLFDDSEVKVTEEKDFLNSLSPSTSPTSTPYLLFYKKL
Peptidyl-prolyl cis-trans isomerase NIMA-interacting 1 (Homo sapiens), sequence (Q13526 whole entry, looked up): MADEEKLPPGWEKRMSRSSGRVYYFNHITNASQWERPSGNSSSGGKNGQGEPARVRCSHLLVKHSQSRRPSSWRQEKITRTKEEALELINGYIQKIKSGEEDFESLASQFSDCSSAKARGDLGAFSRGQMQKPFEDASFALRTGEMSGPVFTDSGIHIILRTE
Phosphoglycerate kinase, glycosomal (Trypanosoma brucei brucei), sequence (P07378 whole entry, looked up): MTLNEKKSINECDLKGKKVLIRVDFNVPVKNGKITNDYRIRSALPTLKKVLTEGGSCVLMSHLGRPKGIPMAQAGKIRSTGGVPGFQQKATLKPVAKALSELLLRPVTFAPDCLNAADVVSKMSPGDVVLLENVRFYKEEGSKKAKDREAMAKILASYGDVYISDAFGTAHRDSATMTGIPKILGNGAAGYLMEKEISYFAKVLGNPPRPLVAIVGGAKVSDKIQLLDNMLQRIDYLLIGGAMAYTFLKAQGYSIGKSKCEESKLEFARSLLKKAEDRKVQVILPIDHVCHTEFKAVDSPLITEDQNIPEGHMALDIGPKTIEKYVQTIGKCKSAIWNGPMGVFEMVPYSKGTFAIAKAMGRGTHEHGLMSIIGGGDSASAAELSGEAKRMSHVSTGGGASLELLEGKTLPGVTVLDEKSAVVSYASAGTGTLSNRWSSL
phosphoglycerate mutase (Leishmania major), sequence (Q4Q090 1-553): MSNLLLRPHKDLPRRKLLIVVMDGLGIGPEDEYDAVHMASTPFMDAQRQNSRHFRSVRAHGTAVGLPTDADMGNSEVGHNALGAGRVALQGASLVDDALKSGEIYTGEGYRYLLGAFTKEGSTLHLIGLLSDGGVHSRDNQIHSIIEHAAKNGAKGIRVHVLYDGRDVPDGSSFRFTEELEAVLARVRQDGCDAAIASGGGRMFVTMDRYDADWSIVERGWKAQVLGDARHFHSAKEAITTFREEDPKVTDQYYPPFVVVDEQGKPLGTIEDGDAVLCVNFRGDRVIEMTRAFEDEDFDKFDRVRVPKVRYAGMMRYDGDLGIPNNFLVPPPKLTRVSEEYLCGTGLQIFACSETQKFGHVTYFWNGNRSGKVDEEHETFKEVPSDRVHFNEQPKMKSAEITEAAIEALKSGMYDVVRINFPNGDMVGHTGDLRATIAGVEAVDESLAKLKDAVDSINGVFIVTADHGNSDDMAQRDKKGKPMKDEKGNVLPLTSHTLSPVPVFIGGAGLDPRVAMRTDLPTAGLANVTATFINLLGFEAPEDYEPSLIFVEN

CCCN1CCc2cccc3c2[C@H]1Cc1ccc(O)c(O)c1-3
inactive: [1] | [2] | [3] | [4] | [5]
active: [6] 35.5 µM

CN1C2CCC1CC(OC(c1ccccc1)c1ccccc1N)C2 (stereo not drawn)
inactive: [1] | [2] | [3] | [4] | [5]

Nc1ccc(CCN2CCN(c3cccc(C(F)(F)F)c3)CC2)cc1
inactive: [1] | [2] | [3] | [4] | [5] | [6]

N[C@@H](Cn1ccc(=O)[nH]c1=O)C(=O)O
inactive: [1] | [2] | [3] | [4] | [5] | [6] | [7]

CCCN1CCC[C@@H](c2cccc(O)c2)C1
inactive: [1] | [2] | [3] | [4] | [5] | [6] | [7]

NCC(O)c1cc(O)c(O)cc1F (stereo not drawn)
inactive: [1] | [3] | [4] | [5] | [6] | [7]
active: [2] 21.3 µM

Cc1o[nH]c(=O)c1CC(N)C(=O)O (stereo not drawn)
inactive: [1] | [2] | [3] | [4] | [5] | [6] | [7]

CN1CCc2cccc(Cl)c2CC1
inactive: [1] | [2] | [3] | [4] | [5] | [6] | [7]

COC(=O)N1CCN(C(=O)Cc2ccc(Cl)c(Cl)c2)C(CN2CCCC2)C1 (stereo not drawn)
inactive: [1] | [2] | [3] | [4] | [5]

CCNC(=O)[C@H]1O[C@@H](n2cnc3c(N)ncnc32)[C@H](O)[C@@H]1O
inactive: [1] | [2] | [3] | [4] | [5] | [6] | [7]

c1ccc2c(N3CCNCC3)cccc2c1
inactive: [1] | [2] | [3] | [4] | [5] | [6]

OC1CCCCC1N1CCC(c2ccccc2)CC1 (stereo not drawn)
inactive: [1] | [2] | [3] | [4] | [5] | [6] | [7]

NNC(=O)c1ccc(O)cc1
inactive: [1] | [2] | [3] | [4] | [5] | [6] | [7]

CC(=O)NBr
inactive: [1] | [2] | [3] | [4] | [5] | [6] | [7]

COc1ccc(CNC(=O)/C=C/c2ccc3[nH]cc(CCN(C)C)c3c2)cc1
inactive: [1] | [2] | [3] | [4] | [5] | [6]

NCCc1ccc(S(=O)(=O)F)cc1
inactive: [1] | [2] | [3] | [4] | [5] | [6] | [7]

COc1ccc2c(c1)c(CCN1CCOCC1)c(C)n2C(=O)c1cccc(Cl)c1Cl
inactive: [1] | [2] | [3] | [4]

COc1ccc2c(c1)C13CCCCC1C(C2)N(C)CC3 (stereo not drawn)
inactive: [1] | [2] | [3] | [4] | [5] | [6]

CCCCCCC(C)(C)c1ccc([C@@H]2C[C@H](O)CC[C@H]2CCCO)c(O)c1
inactive: [1] | [2] | [3] | [4]

NC(Cc1ccc(N(CCCl)CCCl)cc1)C(=O)O (stereo not drawn)
inactive: [1] | [2] | [3] | [4] | [5] | [6]

CN(N=O)c1ccc(O)c(O)c1
active: [1] 4.78 µM | [2] 6.01 µM | [5] 22.4 µM
inactive: [3] | [4] | [6] | [7]

N[C@@H](CCl)C(=O)O
inactive: [1] | [2] | [3] | [4] | [5] | [6] | [7]

CC12NC(Cc3ccccc31)c1ccccc12 (stereo not drawn)
inactive: [1] | [2] | [3] | [4] | [5] | [6] | [7]

CP(=O)(O)C1=CCNCC1
inactive: [1] | [2] | [3] | [4] | [5] | [6] | [7]

CCN1C[C@@]2(COC)C3[C@@H](OC)C4[C@@H]1C3([C@@H]1C[C@]3(O)[C@H](OC(=O)c5ccccc5)[C@@H]1[C@]4(OC(C)=O)[C@@H](O)[C@@H]3OC)[C@H](OC)C[C@H]2O
inactive: [1] | [2] | [3] | [4] | [5] | [6] | [7]

CC(N)Cc1c[nH]c2ccc(O)cc12 (stereo not drawn)
inactive: [1] | [2] | [3] | [4] | [5] | [6] | [7]

C[Se]C[C@H](N)C(=O)O
inactive: [1] | [2] | [3] | [4] | [5] | [6]

C[N+](C)(C)CC#CCOC(=O)Nc1cccc(Cl)c1
inactive: [1] | [2] | [3] | [4] | [5] | [6] | [7]

NC(=O)c1cc(N2CC2)c([N+](=O)[O-])cc1[N+](=O)[O-]
inactive: [1] | [2] | [3] | [4] | [5] | [6] | [7]

NC(=O)c1ccc(OCC(O)CN2CC=C(c3ccc(F)cc3)CC2)cc1 (stereo not drawn)
inactive: [1] | [2] | [3] | [4] | [5] | [6] | [7]
